# Results filed as inconclusive are left out. Where a call stands in place of a potency, no number is given. Activity calls are given as the source filed them. Unless noted, calls come from the whole dose curve; as a rule, active = well fitted curve in the direction sought with a large enough effect in the repeat runs; inconclusive = weak or mixed curves; inactive = no such curve, though single readings can be large; an effect the other way counts as inactive or inconclusive.
# Tested on: not listed separately
# Assay: qHTS assay to identify small molecule agonists of the endoplasmic reticulum stress response signaling pathway - cell viability counter screen (AID 1159517; calls by dose curve;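 note: HeLa cells carrying an ER stress response element beta-lactamase reporter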)
# Conditions: ESRE-bla HeLa viability, CellTiter-Glo luminescence, 5 h; series mostly up to 61 µM
# Outline: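 HeLa cells carrying an ESRE-driven beta-lactamase reporter receive compound for 5 hr at 37 C. Cell viability is then gauged with CellTiter-Glo by luminescence, 30 min at room temperature.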
# Note: nearly all actives have a fitted effect of over 50% in size.
row,Structure (SMILES),Potency
1,O=C(O)CCSSCCC(=O)O,inactive
2,COc1ccc(-c2cc(=O)c3c(O)cc(O[C@@H]4O[C@H](CO[C@@H]5O[C@@H](C)[C@H](O)[C@@H](O)[C@H]5O)[C@@H](O)[C@H](O)[C@H]4O)cc3o2)cc1O,inactive
3,NNc1nnc(NN)c2ccccc12,inactive
4,O=C(CS(=O)Cc1ccco1)NC/C=C\COc1cc(CN2CCCCC2)ccn1 (configuration not stated),inactive
5,COc1cc(N)ccc1C,inactive
6,COc1ccc(S(=O)(=O)N2c3ccc(Cl)cc3[C@@](O)(c3ccccc3Cl)[C@H]2C(=O)N2CCC[C@@H]2C(N)=O)cc1OC,inactive
7,Cc1ccc2c(c1)OCC(=O)CO2,inactive
8,Cc1nc2n(c(=O)c1CCN1CCC(c3noc4cc(F)ccc34)CC1)CCC[C@H]2O,inactive
9,CC(CN)CC(C)(C)CCN (configuration not stated),inactive
10,COC(=O)c1ccccc1C(=O)c1ccc(OCCN2CCCCC2)cc1,inactive
11,Nc1nnc(-c2cccc(Cl)c2Cl)c(N)n1,inactive
12,O=C1c2ccccc2C(=O)C1c1ccccc1,inactive
13,CCCCOC(=O)c1ccccc1,inactive

# Tested on: not listed separately
# Assay: qHTS assay to identify small molecule antagonists of the retinoid-related orphan receptor gamma (ROR-gamma) signaling pathway - cell viability counter screen (AID 1159520)
# Conditions: Tet-on RORgamma CHO cells viability, ATP luminescence, 16 h; series mostly up to 92.4 µM
# Outline: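 Cytotoxicity was read from cellular ATP (CellTiter-Glo luminescence) after 16 hr at 37 C with 1 uM doxycycline induction. The inducer was added 2 hr after compound transfer to Tet-on ROR gamma CHO cells.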
Structure (SMILES),outcome,"activity, negative = cytotoxicity"
C#CC(C)N(C)C(=O)Nc1ccc(Cl)cc1 (configuration not stated),inactive,–
CC(C)(C)OC(=O)c1ccc(O)cc1,inactive,–
CCN(C)C(=O)Oc1cccc([C@H](C)N(C)C)c1,inactive,–
CC(=O)c1ccc2c(c1)Cc1ccccc1-2,inactive,–
CCN1CCc2nc(N)oc2CC1,inactive,–
COc1nccnc1NS(=O)(=O)c1ccc(N)cc1,inactive,–
BrCCCCCBr,inactive,–
c1ccc2c(c1)ccc1c3ccccc3ccc21,inactive,–
CCC(C=O)CC,inactive,–
CN(CCOc1ccc(NS(C)(=O)=O)cc1)CCc1ccc(NS(C)(=O)=O)cc1,inactive,–
O=C1c2ccccc2C(=O)N1CCl,inactive,–
CN(C)CCOCCO,inactive,–
CCOC(=O)CC(=O)c1ccccc1,inactive,–
O=C(O)c1ccc(Cl)cc1Cl,inactive,–
CN(C)c1ccc(C=O)cc1,inactive,–
CCOc1cc(NC(C)=O)ccc1C(=O)OC,inactive,–
CC(=C(CCOC(=O)C(C)C)SSC(CCOC(=O)C(C)C)=C(C)N(C=O)Cc1cnc(C)nc1N)N(C=O)Cc1cnc(C)nc1N,inactive,–
C[C@@H](Oc1ccc(CNC(=O)c2cccnc2Oc2ccc3c(c2)OCO3)c(F)c1)C(=O)O,inactive,–
O=C(NCCN1CCOCC1)c1ccc(Cl)cc1,inactive,–

Structure (SMILES),outcome,"activity, negative = cytotoxicity"
N[C@@H](COP(=O)(O)O)C(=O)O,–,-0.691% [at 19 µM] (inactive)
COCCOCCOCCOCCO,inactive,–
CCCCCCCC/C=C\CCCCCCCC(=O)OCCCC,–,-6.58% [at 19 µM] (inactive)
Cc1ccsc1/C=C/C1=NCCCN1C,inactive,–
CNC(=O)[C@H]1O[C@@H](n2cnc3c(NCc4cc(Cl)ccc4OCc4cc(C)no4)ncnc32)[C@H](O)[C@@H]1N,inactive,–
O=C(O)CCSSCCC(=O)O,inactive,–
COc1ccc(-c2cc(=O)c3c(O)cc(O[C@@H]4O[C@H](CO[C@@H]5O[C@@H](C)[C@H](O)[C@@H](O)[C@H]5O)[C@@H](O)[C@H](O)[C@H]4O)cc3o2)cc1O,inactive,–
NNc1nnc(NN)c2ccccc12,inactive,–
O=C(CS(=O)Cc1ccco1)NC/C=C\COc1cc(CN2CCCCC2)ccn1 (configuration not stated),inactive,–
COc1cc(N)ccc1C,inactive,–
COc1ccc(S(=O)(=O)N2c3ccc(Cl)cc3[C@@](O)(c3ccccc3Cl)[C@H]2C(=O)N2CCC[C@@H]2C(N)=O)cc1OC,inactive,–
Cc1ccc2c(c1)OCC(=O)CO2,inactive,–
Cc1nc2n(c(=O)c1CCN1CCC(c3noc4cc(F)ccc34)CC1)CCC[C@H]2O,–,0.561% [at 19 µM] (inactive)
CC(CN)CC(C)(C)CCN (configuration not stated),inactive,–
COC(=O)c1ccccc1C(=O)c1ccc(OCCN2CCCCC2)cc1,inactive,–
Nc1nnc(-c2cccc(Cl)c2Cl)c(N)n1,inactive,–
O=C1c2ccccc2C(=O)C1c1ccccc1,inactive,–
CCCCOC(=O)c1ccccc1,inactive,–

# Target: Nuclear receptor ROR-gamma (Homo sapiens) (UniProt P51449)
# Assay: qHTS assay to identify small molecule antagonists of the retinoid-related orphan receptor gamma (ROR-gamma) signaling pathway (AID 1159521;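 note: CHO cells with doxycycline inducible ROR-gamma driving an RORE luciferase reporter; top concentration of the series differs between compounds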)
# Conditions: Tet-on RORgamma CHO cells, RORE-luciferase, 16 h; series mostly up to 92.4 µM
# Outline: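 Screening format: cell-based luciferase reporter in CHO cells with doxycycline-inducible RORγ. Compound pre-exposure lasts 2 h, doxycycline is 1 uM final, induction runs 16 h at 37 C, and ONE-Glo luminescence is read.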
Structure (SMILES),outcome,"activity change, negative = inhibition"
C#CC(C)N(C)C(=O)Nc1ccc(Cl)cc1 (configuration not stated),inactive,–
CC(C)(C)OC(=O)c1ccc(O)cc1,inactive,–
CCN(C)C(=O)Oc1cccc([C@H](C)N(C)C)c1,inactive,–
CC(=O)c1ccc2c(c1)Cc1ccccc1-2,inactive,–
CCN1CCc2nc(N)oc2CC1,inactive,–
COc1nccnc1NS(=O)(=O)c1ccc(N)cc1,inactive,–
BrCCCCCBr,inactive,–
c1ccc2c(c1)ccc1c3ccccc3ccc21,inactive,–
CCC(C=O)CC,inactive,–
CN(CCOc1ccc(NS(C)(=O)=O)cc1)CCc1ccc(NS(C)(=O)=O)cc1,inactive,–
O=C1c2ccccc2C(=O)N1CCl,inactive,–
CN(C)CCOCCO,inactive,–
CCOC(=O)CC(=O)c1ccccc1,inactive,–
O=C(O)c1ccc(Cl)cc1Cl,inactive,–
CN(C)c1ccc(C=O)cc1,inactive,–
CCOc1cc(NC(C)=O)ccc1C(=O)OC,inactive,–
CC(=C(CCOC(=O)C(C)C)SSC(CCOC(=O)C(C)C)=C(C)N(C=O)Cc1cnc(C)nc1N)N(C=O)Cc1cnc(C)nc1N,inactive,–
C[C@@H](Oc1ccc(CNC(=O)c2cccnc2Oc2ccc3c(c2)OCO3)c(F)c1)C(=O)O,inactive,–
O=C(NCCN1CCOCC1)c1ccc(Cl)cc1,inactive,–

Structure (SMILES),outcome,"activity change, negative = inhibition"
N[C@@H](COP(=O)(O)O)C(=O)O,–,-15% [at 19 µM] (inactive)
COCCOCCOCCOCCO,inactive,–
CCCCCCCC/C=C\CCCCCCCC(=O)OCCCC,–,12% [at 19 µM] (inactive)
Cc1ccsc1/C=C/C1=NCCCN1C,inactive,–
CNC(=O)[C@H]1O[C@@H](n2cnc3c(NCc4cc(Cl)ccc4OCc4cc(C)no4)ncnc32)[C@H](O)[C@@H]1N,inactive,–
O=C(O)CCSSCCC(=O)O,inactive,–
COc1ccc(-c2cc(=O)c3c(O)cc(O[C@@H]4O[C@H](CO[C@@H]5O[C@@H](C)[C@H](O)[C@@H](O)[C@H]5O)[C@@H](O)[C@H](O)[C@H]4O)cc3o2)cc1O,inactive,–
NNc1nnc(NN)c2ccccc12,inactive,–
O=C(CS(=O)Cc1ccco1)NC/C=C\COc1cc(CN2CCCCC2)ccn1 (configuration not stated),inactive,–
COc1cc(N)ccc1C,inactive,–
COc1ccc(S(=O)(=O)N2c3ccc(Cl)cc3[C@@](O)(c3ccccc3Cl)[C@H]2C(=O)N2CCC[C@@H]2C(N)=O)cc1OC,inactive,–
Cc1ccc2c(c1)OCC(=O)CO2,inactive,–
Cc1nc2n(c(=O)c1CCN1CCC(c3noc4cc(F)ccc34)CC1)CCC[C@H]2O,–,29.3% [at 19 µM] (inactive)
CC(CN)CC(C)(C)CCN (configuration not stated),inactive,–
COC(=O)c1ccccc1C(=O)c1ccc(OCCN2CCCCC2)cc1,inactive,–
Nc1nnc(-c2cccc(Cl)c2Cl)c(N)n1,inactive,–
O=C1c2ccccc2C(=O)C1c1ccccc1,inactive,–
CCCCOC(=O)c1ccccc1,inactive,–

# Reference: PubChem BioAssay (Tox21)
